From PubChem BioAssay (NCATS) come the findings set out here.

The nature of assay [1]: OV-KATE Cancer Cell Toxicity qHTS against the NCATS CANVASS Library (AID 1347345). Also: potency is read from the fitted curve at half-maximal effect. Summed up: (§1)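 Per well, 1000 cells; exposure 72 h with compound at 11 final concentrations; readout CellTiter-Glo luminescence.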
A short description of assay [2]: UWB1.289-WTBRCA1 Cancer Cell Toxicity qHTS against the NCATS CANVASS Library (AID 1347354). Summed up: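 Toxicity was measured as CellTiter-Glo luminescence after 72 h exposure to an 11-point compound series. Compound was added to 1000 cells/well 4 h after seeding.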
Assay [3] in a line: HPAF-II 12hr Apoptosis Induction qHTS against the NCATS CANVASS Library (AID 1347358). Summed up: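 Caspase-3/7 activation by DEVD-substrate luminescence (Caspase-Glo 3/7, 15 min, room temperature) after a 12-hour compound exposure in 11 concentrations, of HPAF-II pancreatic cells seeded at 500/well in DMEM with 10% FBS.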
On the technique in general: In qHTS, concentration-response curves come from the screen itself.

In assay [4] the test system is NAD(P)H diaphorase (Clostridium kluyveri). The assay is described as follows: Diaphorse counterscreen qHTS: Assay Interference Panel against the NCATS CANVASS Library (AID 1347362). The method in brief:
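Counterscreen for coupling-enzyme interference: resorufin fluorescence from resazurin/NADH turnover, read after 5 min at room temperature. Compounds were tested over an 11-point series after 15 min dark preincubation with diaphorase in PBS-Tween.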
(Counterscreens check selectivity or assay interference.)

The nature of assay [5]: KB-3-1 Cancer Cell Toxicity qHTS against the NCATS CANVASS Library (AID 1347366). Also: series mostly up to about 46 µM; nearly all actives have a fitted effect of over 75% in size. Summed up:
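Cytotoxicity toward KB-3-1 cells (500/well, DMEM + 10% FBS) was scored by CellTiter-Glo luminescence following 72 hr exposure at 37C, with bortezomib titrated as control.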

A short description of assay [6]: G06 Cancer Cell Toxicity qHTS against the NCATS CANVASS Library (AID 1347368). Also: nearly all actives have a fitted effect of over 60% in size. Also: potency is read from the fitted curve at half-maximal effect. The method in brief: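 Viability measured by CellTiterGlo ATP luminescence after 72 hr at 37C, 5% CO2. Canine G06 glioma cells plated at 500/well. Compounds tested as 11-point qHTS titrations.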
A short description of assay [7]: qHTS for ATAD5 Antagonist screened against the NCATS CANVASS Library (AID 1347370). Also: nearly all actives have a fitted effect of over 65% in size. Also: potency is read from the fitted curve at half-maximal effect. The method in brief: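 Compounds (11-point) co-dosed with 10 µM 5-FUrd for 16 h at 37 °C onto HEK293T-ATAD5 luciferase reporter cells. Viability measured by CellTiter-Fluor fluorescence, then ATAD5 reporter signal by luminescence.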
Assay [8] is described as follows: J3T Cancer Cell Toxicity qHTS against the NCATS CANVASS Library (AID 1347371). Also: potency is read from the fitted curve at half-maximal effect. The method in brief:
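Cytotoxicity read as CellTiterGlo ATP luminescence after 72 h incubation (37C, 5% CO2) of J3T canine glioma cells (500/well) with an 11-point compound series.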

Assay [9] can be described thus: qHTS for Inflammasome Signaling Inhibitors: IL-1-beta AlphaLISA screen against the NCATS CANVASS Library (AID 1347379).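 Also: human THP-1 cells primed with LPS then triggered with ATP.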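 As to Potency: secreted IL-1B measured as AlphaLISA emission at 615 nm; potency is read from the fitted curve at half-maximal effect.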 Summed up: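 Secreted IL-1B from human THP-1 cells quantified by AlphaLISA 16 hr after compound addition (final up to 57.5 uM). A 1 hr compound pretreatment preceded inflammasome activation with 250 ng/mL LPS plus 1.25 mM ATP (final).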
Assay [10] can be described thus: qHTS for Activators of p53 Stress Response Pathway screened against the NCATS CANVASS Library (AID 1347388). Also: potency is read from the fitted curve at half-maximal effect. The method in brief: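 Beta-lactamase reporter driven by p53 response elements in HCT-116 cells, read as the 460 nm/530 nm emission ratio after CCF4 loading, following 16 h of exposure to an 11-point series. Cell viability was measured in the same wells by CellTiter-Glo luminescence.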

A short description of assay [11]: qHTS assay for small molecule disruptors of mitochondrial membrane potential screened against the NCATS CANVASS Library (AID 1347389). Also: series mostly up to about 46 µM; nearly all actives have a fitted effect of over 60% in size. The method in brief: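 Mitochondrial membrane potential in HepG2: 1 h compound treatment (11-point concentration series), 30 min m-MPI dye at 37C, then dual fluorescence of J-aggregates (ex 540/em 590) and monomers (ex 490/em 535); lower red/green ratio indicates depolarization.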

Assay [12] can be described thus: qHTS for activators of Nrf2/ARE signaling pathway screened against the NCATS CANVASS Library (AID 1347391). Also: nearly all actives have a fitted effect of over 60% in size. Also: potency is read from the fitted curve at half-maximal effect. The method in brief:
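Eleven-point qHTS, 16 h treatment of HepG2 cells carrying an ARE-driven beta-lactamase reporter; CCF4 ratio read (405 nm excitation, 460 and 530 nm emission), with CellTiter-Glo ATP luminescence for viability.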

Assay [13] is described as follows: qHTS for activators of dead-cell proteases activity screened against the NCATS CANVASS Library (AID 1347392).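 Also: luminescence from protease leaking out of membrane-damaged cells cleaving impermeant substrate; rising signal means more cytotoxicity.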 The method in brief:
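Luminescent dead-cell protease readout (AAF-aminoluciferin, 15 min, room temperature) after 5 h compound treatment of HepG2 cells (2000/well, pre-attached 18 h). Eleven concentrations.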

Assay [14] in a line: qHTS for inhibitors of Wild type Zika virus screened against the NCATS CANVASS Library (AID 1347396).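 Also: ATP luminescence of surviving cells so rescue from viral cell killing; series mostly up to about 46 µM.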 Summed up: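 Protection against wild-type Zika cytopathic effect is measured in African green monkey Vero 766 cells exposed to an 11-point compound series. Surviving cells are quantified by CellTiter Glo luminescence after 72 h.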
Assay [15] can be described thus: HEK293 12hr Apoptosis Induction qHTS against the NCATS CANVASS Library (AID 1347361). The method in brief: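 Luminescent caspase-3/7 signal, proportional to enzyme activity, was recorded from HEK293 cultures in DMEM + 10% FBS treated for 12 hours with titrated natural products (11 points). Doxorubicin (0.1nM - 4uM) served as control.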
A short description of assay [16]: Secretion counterscreen for inhibitors of the SERCaMP assay screened against the NCATS CANVASS Library (AID 1347390).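 Also: light from luciferase secreted into medium read as a measure of general secretion.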 Also: potency is read from the fitted curve at half-maximal effect. The method in brief: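 Natural products are titrated in an 11-point series up to 77 uM onto SH-SY5Y-GLuc STOP cells for 20 h. Secreted reporter activity is measured as coelenterazine-driven luminescence, with Brefeldin A on each plate.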
Assay [17] in a line: Redox Reaction Profiling qHTS: Assay Interference Panel against the NCATS CANVASS Library (AID 1347401). Summed up: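 Redox-cycling liability assessed as DTT-driven conversion of resazurin (5 uM, with 200 uM DTT, HEPES pH 7.3) to fluorescent resorufin. Fluorescence at 525/598 nm measured initially and after 15 min dark incubation.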
Assay [18] in a line: SW1088 Cancer Cell Toxicity qHTS against the NCATS CANVASS Library (AID 1347350). Also: nearly all actives have a fitted effect of over 75% in size. Also: potency is read from the fitted curve at half-maximal effect. Summed up: as §1
A short description of assay [19]: KB-8-5-11 Cancer Cell Toxicity qHTS against the NCATS CANVASS Library (AID 1347364). Also: nearly all actives have a fitted effect of over 75% in size. Also: potency is read from the fitted curve at half-maximal effect. The method in brief:
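Viability read as CellTiter-Glo luminescence after 72 h at 37 °C, 5% CO2. 11-point compound series on 500 KB-8-5-11 cells/well in DMEM/10% FBS. Follow-up plating included 1 uM tariquidar in the medium.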

Assay [20] can be described thus: qHTS for inhibitors of ER calcium dysfunction: SERCaMP assay screened against the NCATS CANVASS Library (AID 1347393). Also: nearly all actives have a fitted effect of over 40% in size. Also: potency is read from the fitted curve at half-maximal effect. The method in brief:
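Thapsigargin-induced ER calcium depletion drives GLuc-SERCaMP secretion from SH-SY5Y cells; compounds given 16 h beforehand were scored by lowered coelenterazine luminescence after 4 h challenge.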

Results filed as inconclusive are left out. Calls of active or inactive are those of the source. Calls follow the shape of the dose curve; as a rule, active = well fitted curve in the direction sought with a large enough effect; inconclusive = small, poorly fitted or top-dose-only effect, or another doubt; inactive = no such curve, though single readings can be large; an effect the other way counts as inactive or inconclusive.

Take `C=C[C@@](C)(O)CC[C@@H]1[C@@]2(C)CCCC(C)(C)[C@@H]2CC[C@@]1(C)O`: the Potency result in [1], in [2], in assay [3], in [4], in [5] and in [6] was “inactive” throughout. In addition, the Potency result in [7], in [8], in [9], in [10], in [11] and in assay [12] was “inactive” each time. For the same compound, the Potency entry in [13] was “inactive”. In assay [14], the result was inactive.

In the case of `C[C@H]1CCC2(OC1)O[C@H]1C[C@H]3[C@@H]4CC(=O)[C@]5(O)C[C@H](O)CC[C@@]5(C)[C@H]4CC[C@@]3(C)[C@H]1[C@H]2C` (stereo not given in full), the Potency entry in assay [1], in assay [3], in assay [4], in [5], in assay [7] and in assay [8] was “inactive” in each case. Also, the Potency result in assay [11], in assay [16] and in [17] was “inactive” each time. Also, in assay [15], the result was inactive. The Potency in assay [9] is 24.3 µM (active); in assay [10], 23.4 µM (active); in assay [12] it was 2.09 µM (active).

As to `CC[C@H]1[C@@H](C)[C@@H](c2cc(OC)c(OC)cc2OC)[C@H](C)[C@@H](c2cc(OC)c(OC)cc2OC)[C@@]12C=C(OC)C(=O)C=C2OC`, the Potency in assay [18] was 11.9 µM (active); in assay [19] it was 29.6 µM (active); in [20] it was 0.86 µM (active). The compound was classed as inactive in assay [15]. Also, the Potency result in [8], in assay [13] and in assay [17] was “inactive” in each case.

For `C=C1C(=O)O[C@H]2[C@H]1CCC(C)=C1CC[C@@](C)(O)[C@@H]12`, the Potency in assay [1] is 11.8 µM (active); in assay [18], 14.9 µM (active); in assay [19], 23.5 µM (active); in [6] it was 16.6 µM (active); in [9] it was 9.68 µM (active); in [16], 34.3 µM (active). Further, the Potency in [12] is 0.186 µM (active); in assay [20], 2.72 µM (active). Also, the call in assay [15] and in [14] was inactive. Also, the Potency result in assay [4], in [10], in assay [13] and in assay [17] was “inactive” each time.

With `C=C1C[C@H]2O[C@@H]3[C@@H]4[C@H](CC[C@@](C)(O)[C@@H]42)[C@H](C)COC3(C)[C@@H](OC(=O)CCCCCCC)CC1=O` (stereo not given in full), the Potency in assay [1] is 21.1 µM (active); in [18], 8.41 µM (active); in [6] it was 5.9 µM (active); in assay [9], 19.3 µM (active); in assay [16], 48.4 µM (active). Moreover, the Potency result in [4], in [12], in assay [13] and in [17] was “inactive” in each case.

For the compound `CO[C@@H]1[C@H](O)[C@@H](C)O[C@@H](OC[C@@H]2C(C)OC(=O)/C=C/[C@H](C)C(O[C@@H]3O[C@H](C)CC4(OC(=O)O[C@@H]4C)C3O)[C@@H](C)CC(C)C(=O)/C=C/[C@H]3OC23)[C@@H]1OC` (stereo not given in full), the Potency entry in assay [18], in assay [3], in assay [4], in assay [19], in assay [9] and in [10] was “inactive” throughout. Further, the Potency entry in [11], in assay [16], in assay [13] and in assay [17] was “inactive” in each case. In addition, the Potency is 16.6 µM (active) in assay [6]; 16.6 µM (active) in assay [7]; 13.2 µM (active) in [8]; 3.71 µM (active) in [12]; 8.6 µM (active) in assay [20]. Further, the compound was called inactive in [14].

Consider `C/C1=C/[C@@H](C)[C@H](O)C/C=C/CC/C=C/C(=O)O[C@@H]1[C@H](C)C(=O)CCCC1CC(=O)NC(=O)C1`, for which the Potency result in assay [1], in assay [18], in assay [4], in assay [19], in assay [5] and in assay [9] was “inactive” in each case. Besides, the Potency result in assay [10], in [11], in assay [20] and in assay [17] was “inactive” in each case. Also, the call in [15] and in assay [14] was inactive. Further, the values for the Potency in assay [6] and in assay [7] were 4.69 µM (active) and 20.9 µM (active), respectively.

As to `COc1cc2c(cc1OC)[C@@H](c1ccc3c(c1)OCO3)C(C)[C@@H](C)C2=O` (stereo not given in full), the Potency result in [1], in assay [2], in [3], in [4], in [5] and in assay [8] was “inactive” in each case. The Potency entry in assay [9], in assay [10], in assay [11], in [16] and in [13] was “inactive” in each case. Also, the Potency in assay [7] was 11.7 µM (active); in assay [20] it was 34.3 µM (active).
